The values that follow come from ChEMBL document CHEMBL4513135, “CO-ADD screening of IQOG CSIS (Spain) compounds”.

One assay concerns Staphylococcus aureus. Particulars: Concentration 32 ug.mL-1; ASSAY_TEST Inhibition of Bacterial Growth; detection method Absorption (OD600); MEDIA CAMHB; plate type 384well; NBS; CORNING #3640; time 18 hr.
In the next assay the test system is Escherichia coli. Conditions: Concentration 32 ug.mL-1; ASSAY_TEST Inhibition of Bacterial Growth; detection method Absorption (OD600); MEDIA CAMHB; plate type 384well; NBS; CORNING #3640; time 18 hr.

Each structure is given as a SMILES string. Measured potencies and affinities stand elsewhere.

Regarding `COc1nc2ccc(C)cc2cc1C=O`, the figures for the Inhibition in the assay with Staphylococcus aureus and with Escherichia coli were 18.14% and 18.17%, respectively.
The corresponding values for `CCOC(=O)c1cc2c(N)c3c(nc2nc1C)CCCC3` are 8.67% and -8.78%.
With `O=Cc1c(-c2ccc(Br)cc2)nc2ccccn12`, the values for the Inhibition with Staphylococcus aureus and with Escherichia coli were 3.95% and 9.28%, respectively.
`N#Cc1c(NC2CCC(Cc3ccccc3)CC2)nc(NC2CCN(Cc3ccccc3)CC2)c(C#N)c1-c1ccccc1` (centres undefined): the figures for the Inhibition in the assay with Staphylococcus aureus and with Escherichia coli were 4.21% and -8.77%, respectively.
On to `Cn1c(CO)cc2cc(OCCCC3CCN(Cc4ccccc4)CC3)ccc21`, for which the results for the Inhibition with Staphylococcus aureus and with Escherichia coli were 7.02% and -17.9%, respectively.
For `O=C1SC(SCc2ccccc2)=NC1=Cc1ccccc1` the same measures were 6.82% and 1.82%.
`COC(=O)C(=Cc1ccc(OC)cc1)NC(C)=O`: the Inhibition with Staphylococcus aureus was 16.29%; with Escherichia coli, 8.29%.
`Cn1ccnc1C1C(C#N)=C(N)Oc2c1ccc1cccnc21` (centres undefined): the results for the Inhibition in the assay with Staphylococcus aureus and in the assay on Escherichia coli were 12.96% and -14.85%, respectively.
With `CCOC(=O)C1=C(C)OC(N)=C(C#N)C1c1ccncc1` (centres undefined), the Inhibition was 26.79% in the assay with Staphylococcus aureus and -33.19% in the assay with Escherichia coli.
The corresponding values for `O=C(NN=Cc1c[nH]c2ccccc12)c1cccc2ccccc12` are 15.12% and 10.09%.
As for `CCOC(=O)C1=C(C)OC(N)=C(C#N)C1c1ccc(OC)cc1` (centres undefined), the Inhibition was 9.52% in the assay on Staphylococcus aureus and -2.05% in the assay with Escherichia coli.
Consider `C=C1CN(C)c2c(C#N)c(-c3ccccc3)c(C#N)c(=O)n21`, for which the Inhibition in the assay on Staphylococcus aureus is listed as 8.64%; in the assay with Escherichia coli, -1.97%.
The corresponding values for `CCOC(=O)c1c(C)nc(/N=N/c2nc(C)c(C(=O)OCC)c(-c3ccccc3)c2C#N)c(C#N)c1-c1ccccc1` are 11.27% and 6.76%.
For `COc1ccc(C=C2N=C(c3ccccc3)SC2=O)cc1` the same measures were 12.36% and 7.03%.
As for `Nc1n[nH]c2c1C(c1ccccc1)CC(=O)N2` (centres undefined), the Inhibition is recorded as 40.09% with Staphylococcus aureus and -4.9% in the assay on Escherichia coli.
The corresponding values for `Nc1c2c(nc3c1C(c1ccc(Cl)c(Cl)c1)c1ccc4ccccc4c1O3)CCCC2` (centres undefined) are -15.84% and -11.77%.
The corresponding values for `CC(=O)O[C@H]1CC[C@H](NC(=O)c2ccccc2)CC1` are 27.4% and -7.44%.
With `CC(=O)Oc1ccc(C=C2N=C(c3ccccc3)OC2=O)cc1`, the Inhibition with Staphylococcus aureus was 10.97%; with Escherichia coli, 17.49%.
For `C#CCNC(=O)c1cc2cc(OCCCC3CCN(Cc4ccccc4)CC3)ccc2[nH]1` the same measures were 18.56% and -12.4%.
For `C/C=C(/C#N)C(=O)OC` the same measures were -6.91% and -6.93%.
For `COc1cccc(C2c3ccc4ccccc4c3OC(=NBr)C2(Br)C#N)c1` (centres undefined) the same measures were 27.48% and -7.21%.
On to `CCOC(=O)/C(C#N)=C\c1ccc(Cl)cc1`, for which the Inhibition is on record as 19.96% in the assay on Staphylococcus aureus and 11.69% with Escherichia coli.
For `CC(=O)Oc1ccc(C=C2N=C(c3ccccc3)OC2=O)c(OC(C)=O)c1` the same measures were 7.39% and 7.35%.
Regarding `COc1ccc(C2c3c(nc4c(c3N)CCCC4)Oc3ccc4ccccc4c32)cc1` (centres undefined), the Inhibition in the assay on Staphylococcus aureus was found to be 18.52%; with Escherichia coli, 4.53%.
In the case of `CN1C/C(=C\Cl)n2c1c(C#N)cc(C#N)c2=O`, the figures for the Inhibition in the assay on Staphylococcus aureus and in the assay with Escherichia coli were 23.22% and -15.97%, respectively.
For `NOC(=O)C1CCN(Cc2ccccc2)CC1` the same measures were 21.2% and 1.52%.
Regarding `CNCc1cc2ccccc2n1C.Cl`, the figures for the Inhibition in the assay on Staphylococcus aureus and in the assay on Escherichia coli were 7.33% and 3.85%, respectively.
The corresponding values for `N#CC1=C(N)Oc2ccc3ccccc3c2C1c1cccc([N+](=O)[O-])c1` (centres undefined) are 31.47% and -6.29%.
The corresponding values for `O=C(NNCc1c[nH]c2ccccc12)c1cccc2ccccc12` are -2.49% and 3.58%.
For `C/C(Cc1ccccc1)=N/NC(=O)c1c[nH]c2ccc(O)cc12` the same measures were 7.12% and 8.13%.
As to `N#Cc1cc2c(N)c3c(nc2nc1Cl)CCN(Cc1ccccc1)C3`, the Inhibition is listed as 31.61% in the assay with Staphylococcus aureus and -4.39% in the assay on Escherichia coli.
For `Cc1ccc2nc(Cl)c(/C=N/OCc3ccccc3)cc2c1` the same measures were 31.42% and 20.1%.
Take `COc1cccc(C2C(C#N)=C(N)Oc3ccc4ccccc4c32)c1` (centres undefined): the Inhibition with Staphylococcus aureus is 40.42%; with Escherichia coli it was -5.36%.
For `CC(C(=O)O)c1c[nH]c2ccccc12` (centres undefined) the same measures were 5.61% and 8.04%.
Regarding `CCOC(=O)C1=C(C)OC(N)=C(C#N)C1c1cccnc1` (centres undefined), the Inhibition in the assay with Staphylococcus aureus was -6.34%; in the assay with Escherichia coli it was -11.43%.
The corresponding values for `N#Cc1c(N)nc(S)c(C#N)c1-c1ccccc1` are 14.03% and 9.92%.
For `Cl.ClCCCCCN1CCCCC1` the same measures were 7.58% and 1.26%.
The corresponding values for `N#Cc1c(N)nc(NCCC2CCN(Cc3ccccc3)CC2)c(C#N)c1-c1ccccc1` are 34.16% and -9%.
With `C#CCNc1nc(NCCCCC2CCN(Cc3ccccc3)CC2)c(C#N)cc1C#N`, the values for the Inhibition in the assay on Staphylococcus aureus and in the assay on Escherichia coli were 5% and -12.03%, respectively.
The corresponding values for `Nc1c2c(nc3c1C(c1c(Cl)cccc1Cl)c1ccc4ccccc4c1O3)CCCC2` (centres undefined) are 2.04% and 3.11%.
Consider `Cn1cc(C=O)c2ccccc21`, for which the Inhibition with Staphylococcus aureus is given as -0.04%; in the assay on Escherichia coli it was -4.32%.
Regarding `COC(=O)C(NC(=O)c1ccccc1)=C(C)c1ccccc1`, the Inhibition was 11.03% with Staphylococcus aureus and 2.63% with Escherichia coli.

In general, Inhibition refers to the change of the read-out against control, counted positive when it falls.
